Records with an inconclusive call do not appear. Where a call stands in place of a potency, no number is given. More than one record can exist for a structure, and the calls need not agree. Calls of active or inactive are those of the source. Calls follow the shape of the dose curve; as a rule, active = well fitted inhibition curve with a large enough effect; inconclusive = small, poorly fitted or top-dose-only effect; inactive = flat fitted curve, though single readings scatter.
How the values were obtained:
Assay in all cases: qHTS profiling for inhibitors of Plasmodium falciparum proliferation (AID 504749); also: nearly all actives have a fitted effect of over 60% in size
Settings in all cases: P. falciparum in erythrocytes, SYBR Green DNA, 72 h; series mostly up to 28.7 µM
[1] = test system: AA1029
In short: (§1)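 Quantitative HTS: compounds pinned into medium, infected erythrocytes added (0.3% parasitemia, 2.5% hematocrit), 72 h culture at 37 C under 5% CO2. Saponin/Triton lysis with SYBR Green I, overnight RT, then fluorescence read.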

[2] = test system: AS120
In short: as §1

[3] = test system: ATS189
In short: as §1

[4] = test system: ATS95
In short: as §1

[5] = test system: C2A
In short: as §1

[6] = test system: CP185
In short: as §1

[7] = test system: CP191
In short: as §1

[8] = test system: CP192
In short: as §1

[9] = test system: CP194
In short: as §1

[10] = test system: CP201
In short: as §1
Potency is read from the fitted curve at half-maximal effect.

| SMILES | Potency [1] | Potency [2] | Potency [3] | Potency [4] | Potency [5] | Potency [6] | Potency [7] | Potency [8] | Potency [9] | Potency [10] |
| --- | --- | --- | --- | --- | --- | --- | --- | --- | --- | --- |
| COc1ccc2c3c1O[C@H]1C(=O)CC[C@H]4[C@@H](C2)N(C)CC[C@]314 | inactive | inactive | inactive | inactive | inactive | inactive | inactive | inactive | inactive | inactive |
| C/C(=C\c1csc(C)n1)[C@@H]1C[C@@H]2O[C@]2(C)CCC[C@H](C)[C@H](O)[C@@H](C)C(=O)C(C)(C)[C@@H](O)CC(=O)O1 | 0.0045 µM (active) | 0.0025 µM (active) | 0.0071 µM (active) | 0.0035 µM (active) | 0.0045 µM (active) | 0.002 µM (active) | 0.0028 µM (active) | 0.003 µM (active) | 0.0038 µM (active) | – |
| c1csc(C2(N3CCCCC3)CCCCC2)c1 | inactive | inactive | inactive | inactive | inactive | inactive | inactive | inactive | inactive | inactive |
| C[CH2][Hg][S]c1ccccc1C(=O)O | 3.16 µM (active) | 3.16 µM (active) | 3.55 µM (active) | 2 µM (active) | 3.98 µM (active) | 2 µM (active) | 3.55 µM (active) | 4.78 µM (active) | 3.01 µM (active) | 4.26 µM (active) |
| CCCN1CCCC2Cc3[nH]ncc3CC21 (centres undefined) | inactive | inactive | inactive | inactive | inactive | inactive | inactive | – | – | – |
| ClC1C(Cl)C(Cl)C(Cl)C(Cl)C1Cl (centres undefined) | inactive | inactive | inactive | inactive | inactive | inactive | inactive | inactive | inactive | inactive |
| CC(C)Nc1ccc(Nc2ccccc2)cc1 | 7.08 µM (active) | 11.2 µM (active) | 5.62 µM (active) | 7.94 µM (active) | 8.91 µM (active) | 8.91 µM (active) | 4.47 µM (active) | 5.36 µM (active) | 3.38 µM (active) | 4.78 µM (active) |
| ClCC1CO1 (centres undefined) | inactive | inactive | inactive | inactive | inactive | inactive | inactive | inactive | inactive | inactive |
| Clc1ccc(C2(Cn3cncn3)OCCO2)c(Cl)c1 | inactive | inactive | inactive | inactive | inactive | inactive | inactive | inactive | inactive | inactive |
| CCN(CC)C(=O)/C(Cl)=C(\C)OP(=O)(OC)OC | inactive | inactive | inactive | inactive | inactive | inactive | inactive | – | – | – |
| O[C@H]1[C@H]2[C@H](O)CCCN2C[C@H]1O | inactive | inactive | inactive | inactive | inactive | inactive | inactive | inactive | inactive | inactive |
| COc1ccc2c(c1OC)C(=O)OC2C1c2cc3c(cc2CCN1C)OCO3 (centres undefined) | inactive | inactive | inactive | inactive | inactive | inactive | inactive | – | – | – |
| CC(C)(C)c1cc(O)ccc1O | 8.91 µM (active) and inactive | 8.91 µM (active) | 10 µM (active) | 7.94 µM (active) | 4.47 µM (active) | 11.2 µM (active) and inactive | 11.2 µM (active) | inactive | 16.9 µM (active) and inactive | inactive |
| c1cc2c(c(NC3=NCCN3)c1)CCCC2 | inactive | inactive | inactive | inactive | inactive | inactive | inactive | – | – | – |
| CC(Cc1ccccc1)NC=O (centres undefined) | inactive | inactive | inactive | inactive | inactive | inactive | inactive | inactive | inactive | inactive |
| CCC1C(C)=NN=C(c2ccc(OC)c(OC)c2)c2cc(OC)c(OC)cc21 (centres undefined) | inactive | inactive | inactive | inactive | inactive | inactive | inactive | inactive | inactive | inactive |
| O=C1CCCCC1CN1CCCCC1 (centres undefined) | inactive | inactive | inactive | inactive | inactive | inactive | inactive | inactive | inactive | inactive |
| Cn1sc(Cl)cc1=O | inactive | inactive | inactive | inactive | inactive | inactive | inactive | inactive | inactive | inactive |
| O=C(OCCN1CCCCC1)C(O)(c1ccccc1)c1ccccc1 | inactive | inactive | inactive | inactive | inactive | inactive | inactive | inactive | inactive | inactive |
| COc1ccc(OC)c(C(O)C(C)N)c1 (centres undefined) | inactive | inactive | inactive | inactive | inactive | inactive | inactive | inactive | inactive | inactive |
| C#CC(C)(O)CC (centres undefined) | inactive | inactive | inactive | inactive | inactive | inactive | inactive | inactive | inactive | inactive |
| [O]=[Cd] | inactive | inactive | inactive | inactive | inactive | inactive | inactive | inactive | inactive | inactive |
| C=CCC1(C(C)CCC)C(=O)N=C(S)NC1=O (centres undefined) | inactive | inactive | inactive | inactive | inactive | inactive | inactive | – | – | – |
| O=C(O)C(Cl)(Cl)Cl | inactive | inactive | inactive | inactive | inactive | inactive | inactive | inactive | inactive | inactive |
| CCC1(CC)C(=O)NC(=O)N(C)C1=O | inactive | inactive | inactive | inactive | inactive | inactive | inactive | inactive | inactive | inactive |

| SMILES | Potency [1] | Potency [2] | Potency [3] | Potency [4] | Potency [5] | Potency [6] | Potency [7] | Potency [8] | Potency [9] | Potency [10] |
| --- | --- | --- | --- | --- | --- | --- | --- | --- | --- | --- |
| CCCC(C)C1(CC)C(=O)NC(=O)NC1=O (centres undefined) | inactive | inactive | inactive | inactive | inactive | inactive | inactive | inactive | inactive | inactive |
| ClC(Cl)(Cl)Cl | inactive | inactive | inactive | inactive | inactive | inactive | inactive | inactive | inactive | inactive |
| c1ccc2cc(CC3=NCCN3)ccc2c1 | inactive | inactive | inactive | inactive | inactive | inactive | inactive | inactive | inactive | inactive |
| CCNC(C)Cc1cccc(C(F)(F)F)c1 (centres undefined) | inactive | inactive | inactive | inactive | inactive | inactive | inactive | inactive | inactive | inactive |
| CNC(=O)OCC[N+](C)(C)C | inactive | inactive | inactive | inactive | inactive | inactive | inactive | inactive | inactive | inactive |
| O=[N+]([O-])C(Br)(CO)CO | inactive | inactive | inactive | inactive | inactive | inactive | inactive | inactive | inactive | inactive |
| O=c1[nH]cc(N(CCCl)CCCl)c(=O)[nH]1 | inactive | inactive | inactive | inactive | inactive | inactive | inactive | inactive | inactive | inactive |
| O=[N+]([O-])c1ccccc1 | inactive | inactive | inactive | inactive | inactive | inactive | inactive | inactive | inactive | inactive |
| CCC(=O)O[C@@](Cc1ccccc1)(c1ccccc1)[C@@H](C)CN(C)C | inactive | inactive | inactive | inactive | inactive | inactive | inactive | inactive | inactive | inactive |
| C=CCN=C=S | inactive | inactive | inactive | inactive | inactive | inactive | inactive | – | – | – |
| Oc1cccc[c]1[Hg][Cl] | 11.2 µM (active) | 7.94 µM (active) | 12.6 µM (active) | 10 µM (active) | 12.6 µM (active) | 7.94 µM (active) | 10 µM (active) | 15.1 µM (active) | – | – |
| ClC=C(Cl)Cl | inactive | inactive | inactive | inactive | inactive | inactive | inactive | inactive | inactive | inactive |
| O=[N+]([O-])c1cc(I)c(O)c(I)c1 | inactive | inactive | inactive | inactive | inactive | inactive | inactive | inactive | inactive | inactive |
| CC(N)Cc1ccc(O)cc1 (centres undefined) | inactive | inactive | inactive | inactive | inactive | inactive | inactive | inactive | inactive | inactive |
| CCC(N)Cc1c[nH]c2ccccc12 (centres undefined) | inactive | inactive | inactive | inactive | inactive | inactive | inactive | inactive | inactive | inactive |
| CCCCNCC(O)c1ccc(O)cc1 (centres undefined) | inactive | inactive | inactive | inactive | inactive | inactive | inactive | inactive | inactive | inactive |
| O=P(O)(O)C(Cl)(Cl)P(=O)(O)O | inactive | inactive | inactive | inactive | inactive | inactive | inactive | inactive | inactive | inactive |
| O=C1CC[C@@]2(O)C3Cc4ccc(O)c5c4C2(CCN3CC2CC2)[C@H]1O5 (some centres undefined) | inactive | inactive | inactive | inactive | inactive | inactive | inactive | inactive | inactive | inactive |
| [N-]=[N+]=CC(=O)OCC(N)C(=O)O (centres undefined) | inactive | inactive | inactive | inactive | inactive | inactive | inactive | inactive | inactive | inactive |
| N#CC1(N2CCCCC2)CCCCC1 | inactive | inactive | inactive | inactive | inactive | inactive | inactive | inactive | inactive | inactive |
| CC[N+](C)(CC)CCOC(=O)C(O)(c1ccccc1)c1ccccc1 | inactive | inactive | inactive | inactive | inactive | inactive | inactive | inactive | inactive | inactive |
| C[N+]1(C)CCCCC1COC(=O)C(O)(c1ccccc1)c1ccccc1 (centres undefined) | inactive | inactive | inactive | inactive | inactive | inactive | inactive | inactive | inactive | inactive |
| O=C(NCNC(=O)NC1C(=O)NC(=O)N1CO)NC1C(=O)NC(=O)N1CO (centres undefined) | inactive | inactive | inactive | inactive | inactive | inactive | inactive | inactive | inactive | inactive |
| C[N+]1(C)C2CCC1CC(OC(=O)c1c[nH]c3ccccc13)C2 (centres undefined) | inactive | inactive | inactive | inactive | inactive | inactive | inactive | inactive | inactive | inactive |

— PubChem BioAssay (NCATS)
